Most compounds without a hit are left out; they make up all but 4.6% or so of the library.
D1 PAM – Potentiators of Human D1 Dopamine Receptor: qHTS | D(1A) dopamine receptor (Homo sapiens), P21728 | HEK293 TREx D1 cells, calcium flux, dopamine EC20 potentiation | potentiation, % at 10 µM | hit rate 0.036% among 360,000; in the data active = potentiation above about 30%; note: 0% is about no effect
Target sequence (P21728 whole entry, looked up): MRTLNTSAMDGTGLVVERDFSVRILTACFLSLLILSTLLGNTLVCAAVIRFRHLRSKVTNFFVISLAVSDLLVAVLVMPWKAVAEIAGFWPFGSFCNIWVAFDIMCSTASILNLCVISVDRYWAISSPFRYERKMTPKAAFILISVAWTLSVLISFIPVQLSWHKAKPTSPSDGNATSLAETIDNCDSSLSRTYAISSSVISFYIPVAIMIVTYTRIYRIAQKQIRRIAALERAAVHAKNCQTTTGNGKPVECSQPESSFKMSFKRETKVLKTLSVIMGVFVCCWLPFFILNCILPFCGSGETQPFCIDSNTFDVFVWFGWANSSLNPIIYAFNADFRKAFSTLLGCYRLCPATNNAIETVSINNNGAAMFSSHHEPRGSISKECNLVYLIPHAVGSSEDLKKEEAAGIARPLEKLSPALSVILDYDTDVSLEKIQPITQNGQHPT
D1 antagonist – Antagonist of Human D 1 Dopamine Receptor: qHTS. hit rate 3.2% among 360,000. D(1A) dopamine receptor (Homo sapiens), P21728. AID 504652, 2011. HEK293 TREx D1 cells, calcium flux, dopamine EC80; stronger effect = lower value. activity change, negative = inhibition, % at 10 µM; in the data active = activity change below about -30%; note: % is set by controls: 0 for no effect and ±100 for the full control effect
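HEK293 T-REx cells expressing inducible, force-coupled D1 receptor; no-wash Ca dye, 30–90 min RT. Cmpd → 180 s read at 1 Hz → EC80 DA → 180 s read.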
TRHR enhancer – qHTS for Small Molecule Agonists and Allosteric Enhancers of Human TRH Receptor: Primary Screen for Enhancers. Thyrotropin-releasing hormone receptor (Homo sapiens), P34981. TRHR cells, fluo-8 calcium fluorescence, EC20 TRH enhancement. enhancement, % at 2 µM. hit rate 0.66% among 360,000. AID 493056, 2011; in the data active = enhancement above about 30%; note: 0% is about no effect
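TRHR-expressing cells loaded with fluo-8 calcium dye were read kinetically (ex 480/em 530) during compound addition, then stimulated with an EC20 of TRH (10 nM final). Enhancement of the Gq-mediated intracellular calcium response was scored.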
D1 ag – Allosteric Agonists of the Human D1 Dopamine Receptor: qHTS; hit rate 1% among 360,000; HEK293 T-REx D1 cells, calcium flux, agonist mode; D(1A) dopamine receptor (Homo sapiens), P21728; activation, % at 2 µM; note: 0% is about no effect
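Inducible HEK293 T-REx D1 cells, force-coupled to calcium signalling, were plated at 4000 cells/well with tetracycline and held overnight at 30 C. After no-wash calcium dye loading, compound-evoked calcium rise over 180 s flagged agonists.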
TRHR agonist – qHTS for Small Molecule Agonists and Allosteric Enhancers of Human TRH Receptor: Primary Screen for Agonists; Thyrotropin-releasing hormone receptor (Homo sapiens), P34981; TRHR cells, calcium flux fluo-8, FDSS agonist mode; activation, % at 2 µM; hit rate 0.18% among 360,000; note: 0% is about no effect
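Fluo-8-loaded TRHR cells; 10 s baseline, compound added, kinetic Ca2+ fluorescence read 1/s, agonist mode.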
The depositor's hits bear a star; ! = not confirmed by another sample. Cut-off read from the data, not from the text of the source, unless noted: active = activation above about 30%; inactive = the rest.

Results for CCN(CC)CCNC(=O)c1ccc(NC(=O)Cc2cccc3ccccc23)cc1 ?
D1 PAM: -8.6; D1 antagonist: -20.1; TRHR enhancer: 9.8; D1 ag: 2.6; TRHR agonist: -0.6

What do the screens show for `CCc1ccc(NS(=O)(=O)c2cc(OC)ccc2OC)cc1`?
D1 PAM: -5.8; D1 antagonist: 0.6; TRHR enhancer: -6.1; D1 ag: 16.9; TRHR agonist: -1.0

Results for O=C(NCc1ccccc1)C1CCCN(S(=O)(=O)c2ccc(F)cc2)C1 (stereo not drawn) ?
D1 PAM: -2.6; D1 antagonist: 3.3; TRHR enhancer: 36.0*; D1 ag: 3.2; TRHR agonist: -0.2

What do the screens show for `CCCCc1c(C)nc(Nc2ccc(OC)cc2)[nH]c1=O`?
D1 PAM: -0.9; D1 antagonist: -37.0*; TRHR enhancer: 7.4; D1 ag: 1.0; TRHR agonist: 0.3

Results for Cc1ccc(CNS(=O)(=O)c2ccc3c(c2)NC(=O)CS3)cc1 ?
D1 PAM: -3.2; D1 antagonist: -33.6*; TRHR enhancer: 8.3; D1 ag: 5.6; TRHR agonist: -0.5

How did Cc1cc(C)c2c(C)c(C(=O)N3CCC(c4nc5ccccc5s4)CC3)oc2c1 do in these assays?
D1 PAM: 0.7; D1 antagonist: 6.4; TRHR enhancer: 0.4; D1 ag: 1.7; TRHR agonist: 0.5

What do the screens show for `C[C@H](NC(=O)C1CC(=O)N(c2ccc3c(c2)OCCO3)C1)C(=O)N1CCCCC1` (stereo partly drawn)?
D1 PAM: -1.0; D1 antagonist: 0.0; TRHR enhancer: 1.2; D1 ag: 1.4; TRHR agonist: 0.6

How did CN1CCN(C2=Cc3cc(Cl)ccc3Sc3cc(F)ccc32)CC1 do in these assays?
D1 PAM: -4.2; D1 antagonist: -8.7; TRHR enhancer: 8.0; D1 ag: -0.3; TRHR agonist: 0.3

How did Cc1cccc(C)c1NC(=O)CCS(=O)(=O)c1ccc2c(c1)n(C)c(=O)c(=O)n2C do in these assays?
D1 PAM: -4.5; D1 antagonist: -36.3*; TRHR enhancer: -6.4; D1 ag: 3.4; TRHR agonist: 1.5

What do the screens show for `CCC1=NN2C(=N)/C(=C\c3ccc(SCc4ccco4)o3)C(=O)N=C2S1`?
D1 PAM: -9.3; D1 antagonist: 7.1; TRHR enhancer: -0.4; D1 ag: 37.7*; TRHR agonist: 14.0

How did Cc1cc(C)c(OCCOCCN2CCN(C)CC2)c(Cl)c1 do in these assays?
D1 PAM: 0.0; D1 antagonist: -7.4; TRHR enhancer: 11.7; D1 ag: -2.3; TRHR agonist: 0.3

What do the screens show for `CCS(=O)(=O)c1ncc(Cl)c(C(=O)Nc2ccccc2)n1`?
D1 PAM: -2.9; D1 antagonist: -30.3*; TRHR enhancer: -21.2; D1 ag: 4.6; TRHR agonist: 2.5

Results for CC(C)CC(NC(=O)C1CCC(C)CC1)C(=O)Nc1cccnc1 (stereo not drawn) ?
D1 PAM: -3.0; D1 antagonist: -35.0*; TRHR enhancer: -7.3; D1 ag: -0.4; TRHR agonist: -0.2

What do the screens show for `Cc1c(N2C(=O)/C(=C\c3ccc(N(C)C)cc3)N(C)C2=S)c(=O)n(-c2ccccc2)n1C`?
D1 PAM: -0.1; D1 antagonist: 7.2; TRHR enhancer: 6.1; D1 ag: 37.5*; TRHR agonist: 16.4

How did COc1ccc(CN=C2Nc3ccccc3CS2)cc1 do in these assays?
D1 PAM: -6.7; D1 antagonist: -31.9*; TRHR enhancer: -6.5; D1 ag: 11.2; TRHR agonist: 0.6

How did CC1CCCN(S(=O)(=O)c2ccc3[nH]c4c(c3c2)CCCC4)C1 (stereo not drawn) do in these assays?
D1 PAM: 2.7; D1 antagonist: -5.9; TRHR enhancer: 18.6; D1 ag: 2.0; TRHR agonist: 0.8

How did C/C(=N\Nc1ccc([N+](=O)[O-])cc1)c1ccc(C#N)cc1 do in these assays?
D1 PAM: -1.2; D1 antagonist: -6.1; TRHR enhancer: -7.5; D1 ag: 4.1; TRHR agonist: 0.6

What do the screens show for `CCc1ccc(OCC(=O)Nc2cc(-c3ccc(C)cc3)no2)cc1`?
D1 PAM: 1.9; D1 antagonist: -24.2; TRHR enhancer: 6.9; D1 ag: 3.2; TRHR agonist: 0.1

Results for Cc1ccccc1-c1ccc(C(=O)NCc2ccccc2)o1 ?
D1 PAM: -8.0; D1 antagonist: -42.4*; TRHR enhancer: 0.0; D1 ag: -1.3; TRHR agonist: -0.4

Results for Cc1nc2ccc([N+](=O)[O-])cc2c(=O)n1Cc1ccc([N+](=O)[O-])cc1 ?
D1 PAM: -6.3; D1 antagonist: -61.8*; TRHR enhancer: -20.4; D1 ag: 4.6; TRHR agonist: 0.0

How did Cc1cccn2c(=O)c3cc(C(=O)NCc4cccnc4)c(=N)n(CC4CCCO4)c3nc12 (stereo not drawn) do in these assays?
D1 PAM: -6.1; D1 antagonist: -9.2; TRHR enhancer: -2.9; D1 ag: 3.8; TRHR agonist: 0.5

What do the screens show for `CC1N(C)c2cccc3cccc(c23)N1C`?
D1 PAM: -6.3; D1 antagonist: -41.3*; TRHR enhancer: -2.4; D1 ag: 0.1; TRHR agonist: 0.0

Results for CCN(CC)CCNC(=O)c1ccc(NC(=O)c2ccc(C(=O)c3ccccc3)cc2)cc1 ?
D1 PAM: -6.8; D1 antagonist: -37.8*; TRHR enhancer: 6.0; D1 ag: 2.5; TRHR agonist: 0.7

Results for CCC(C)OC(=O)/C(C#N)=C\c1ccc(-c2cccc(C(F)(F)F)c2)o1 (stereo not drawn) ?
D1 PAM: 3.4; D1 antagonist: 3.5; TRHR enhancer: 7.3; D1 ag: 0.7; TRHR agonist: 1.5

What do the screens show for `Cc1ccc(C2=NN(CC(=O)NCCCN(CC(C)C)CC(C)C)C(=O)CC2)cc1`?
D1 PAM: -0.9; D1 antagonist: 6.4; TRHR enhancer: -1.1; D1 ag: -2.8; TRHR agonist: -0.7

Results for Clc1ccc(-c2nnc3n2CCCCS3)cc1 ?
D1 PAM: -3.1; D1 antagonist: -6.5; TRHR enhancer: -1.0; D1 ag: 0.9; TRHR agonist: 0.2

Results for O=C(NC1CCN(CCc2c[nH]c3ccccc23)CC1)c1ccccc1 ?
D1 PAM: -17.8; D1 antagonist: -83.0*; TRHR enhancer: 0.7; D1 ag: 67.3*; TRHR agonist: -0.3

Results for Cc1c(Cl)cccc1NS(=O)(=O)c1ccc2[nH]cc(C(=O)NC3CCCC3)c(=O)c2c1 ?
D1 PAM: 7.2; D1 antagonist: -11.5; TRHR enhancer: -3.7; D1 ag: 1.4; TRHR agonist: 0.9

Screens as filed in PubChem BioAssay.
